Results published in PubChem BioAssay (NCATS).
Records with an inconclusive call do not appear. Entries that show only a call come without a potency. Calls of active or inactive are those of the source. Unless noted, calls come from the whole dose curve; as a rule, active = well fitted curve in the direction sought with a large enough effect; inconclusive = small, poorly fitted or top-dose-only effect, or another doubt; inactive = no such curve, though single readings can be large; an effect the other way counts as inactive or inconclusive.

What was measured:
[1] = Cytometric Cell-Based qHTS for Inhibitors of the mTORC1 Signaling Pathway in MEF (Tsc2-/-, p53-/-) Cells (AID 2660); note: potency is the fitted concentration of half-maximal effect
Outline: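 Immunofluorescence qHTS of rpS6 Ser235/236 phosphorylation: MEFs (Tsc2-/-, p53-/-) treated 24 h, 37 C, in DMEM + 10% FBS. Alexa-488 signal normalized to PI count, referenced to rapamycin (7.5 nM) and DMSO; PI cell number recorded for viability.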

[2] = High Content Imaging Cell-Based qHTS for Inhibitors of the mTORC1 Signaling Pathway in MEF (Tsc2-/-, p53-/-) Cells (AID 2666);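 note: percent of cells scored positive for phospho-rpS6 Ser235/236 immunostaining by imaging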; note: potency is the fitted concentration of half-maximal effect
Outline: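 MEF Tsc2-/- p53-/- (empty vector), DMEM/10% FBS; cpd 24 h 37 °C; PFA fix, Alexa-488 p-rpS6 S235/236 Ab, Hoechst; imaged; rapamycin-defined inhibition; % positive cells/well.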

[3] = High Content Imaging Cell-Based qHTS for Inhibitors of the mTORC1 Signaling Pathway in MEF Cells (AID 2667); note: potency is the fitted concentration of half-maximal effect
Outline: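 Read-out is the share of phospho-rpS6-positive cells per well, from Hoechst-normalized Alexa-488 Ser235/236 staining imaged on IN Cell. Cells: WT Tsc2-expressing Tsc2-/-, p53-/- MEFs exposed to compound for 24 hrs.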

[4] = Cytometry Cell-Based qHTS for Inhibitors of the mTORC1 Signaling Pathway in MEF cells (AID 2668);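 note: Tsc2-/- p53-/- mouse embryonic fibroblasts stably re-expressing wild-type Tsc2; percent cells positive for phospho-rpS6 Ser235/236 relative to propidium iodide stain; series mostly up to about 38 µM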
Outline: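 Pathway inhibition in WT Tsc2-rescued Tsc2-/-, p53-/- MEFs is measured as the Alexa-488 phospho-rpS6 to propidium iodide intensity ratio after 24 hrs of compound at 37 degree Celsius. PI-stained cell number gives viability.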

[5] = Validation screen for small molecules that induce DNA re-replication in MCF 10A normal breast cells (AID 463097); note: nearly all actives have a fitted effect of over 60% in size; note: potency is the fitted concentration of half-maximal effect
Outline: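 DNA re-replication was detected as a rise in nuclei with elevated Hoechst fluorescence after a 48 hr compound exposure of MCF 10A cells at 37 C.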

[6] = biological target: Ubiquitin carboxyl-terminal hydrolase 2 (Homo sapiens) (UniProt O75604); assay: qHTS Validation Assay for Inhibitors of Ubiquitin-specific Protease USP2a Using CHOP2 as the Reporter (AID 463106)
Ubiquitin carboxyl-terminal hydrolase 2 (Homo sapiens), sequence (O75604 whole entry, looked up): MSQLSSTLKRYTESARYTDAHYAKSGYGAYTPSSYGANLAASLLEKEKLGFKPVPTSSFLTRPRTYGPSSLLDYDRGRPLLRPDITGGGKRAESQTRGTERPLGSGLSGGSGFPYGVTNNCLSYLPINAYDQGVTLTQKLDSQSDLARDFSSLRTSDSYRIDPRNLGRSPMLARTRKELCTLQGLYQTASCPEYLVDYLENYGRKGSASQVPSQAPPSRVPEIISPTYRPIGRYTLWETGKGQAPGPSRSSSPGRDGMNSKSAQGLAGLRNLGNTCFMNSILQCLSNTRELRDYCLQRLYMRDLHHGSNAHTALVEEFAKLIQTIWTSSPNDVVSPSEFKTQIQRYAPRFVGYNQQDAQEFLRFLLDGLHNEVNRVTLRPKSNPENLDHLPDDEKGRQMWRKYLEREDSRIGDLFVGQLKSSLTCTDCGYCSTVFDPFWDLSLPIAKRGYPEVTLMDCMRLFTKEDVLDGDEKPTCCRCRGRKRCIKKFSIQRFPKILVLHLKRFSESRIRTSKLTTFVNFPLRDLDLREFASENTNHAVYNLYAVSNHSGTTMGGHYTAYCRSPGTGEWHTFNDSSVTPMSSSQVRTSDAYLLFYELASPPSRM
Outline: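 Fluorescence read-out at Ex 485nm/Em 531nm after 60min RT, following addition of 25nM Ub-CHOP2 plus 25nM reporter substrate to USP2 core (10nM) pretreated 30min with compound. Data normalized to NEM full inhibition; concentration-response curves fitted.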

[7] = biological target: DNA polymerase III PolC-type (Bacillus subtilis (strain 168)) (UniProt P13267); assay: qHTS Validation Assay for the Inhibitors of DNA Replication in Gram-Positive Bacteria (AID 485295); note: potency is the fitted concentration of half-maximal effect
DNA polymerase III PolC-type (Bacillus subtilis (strain 168)), sequence (P13267 whole entry, looked up): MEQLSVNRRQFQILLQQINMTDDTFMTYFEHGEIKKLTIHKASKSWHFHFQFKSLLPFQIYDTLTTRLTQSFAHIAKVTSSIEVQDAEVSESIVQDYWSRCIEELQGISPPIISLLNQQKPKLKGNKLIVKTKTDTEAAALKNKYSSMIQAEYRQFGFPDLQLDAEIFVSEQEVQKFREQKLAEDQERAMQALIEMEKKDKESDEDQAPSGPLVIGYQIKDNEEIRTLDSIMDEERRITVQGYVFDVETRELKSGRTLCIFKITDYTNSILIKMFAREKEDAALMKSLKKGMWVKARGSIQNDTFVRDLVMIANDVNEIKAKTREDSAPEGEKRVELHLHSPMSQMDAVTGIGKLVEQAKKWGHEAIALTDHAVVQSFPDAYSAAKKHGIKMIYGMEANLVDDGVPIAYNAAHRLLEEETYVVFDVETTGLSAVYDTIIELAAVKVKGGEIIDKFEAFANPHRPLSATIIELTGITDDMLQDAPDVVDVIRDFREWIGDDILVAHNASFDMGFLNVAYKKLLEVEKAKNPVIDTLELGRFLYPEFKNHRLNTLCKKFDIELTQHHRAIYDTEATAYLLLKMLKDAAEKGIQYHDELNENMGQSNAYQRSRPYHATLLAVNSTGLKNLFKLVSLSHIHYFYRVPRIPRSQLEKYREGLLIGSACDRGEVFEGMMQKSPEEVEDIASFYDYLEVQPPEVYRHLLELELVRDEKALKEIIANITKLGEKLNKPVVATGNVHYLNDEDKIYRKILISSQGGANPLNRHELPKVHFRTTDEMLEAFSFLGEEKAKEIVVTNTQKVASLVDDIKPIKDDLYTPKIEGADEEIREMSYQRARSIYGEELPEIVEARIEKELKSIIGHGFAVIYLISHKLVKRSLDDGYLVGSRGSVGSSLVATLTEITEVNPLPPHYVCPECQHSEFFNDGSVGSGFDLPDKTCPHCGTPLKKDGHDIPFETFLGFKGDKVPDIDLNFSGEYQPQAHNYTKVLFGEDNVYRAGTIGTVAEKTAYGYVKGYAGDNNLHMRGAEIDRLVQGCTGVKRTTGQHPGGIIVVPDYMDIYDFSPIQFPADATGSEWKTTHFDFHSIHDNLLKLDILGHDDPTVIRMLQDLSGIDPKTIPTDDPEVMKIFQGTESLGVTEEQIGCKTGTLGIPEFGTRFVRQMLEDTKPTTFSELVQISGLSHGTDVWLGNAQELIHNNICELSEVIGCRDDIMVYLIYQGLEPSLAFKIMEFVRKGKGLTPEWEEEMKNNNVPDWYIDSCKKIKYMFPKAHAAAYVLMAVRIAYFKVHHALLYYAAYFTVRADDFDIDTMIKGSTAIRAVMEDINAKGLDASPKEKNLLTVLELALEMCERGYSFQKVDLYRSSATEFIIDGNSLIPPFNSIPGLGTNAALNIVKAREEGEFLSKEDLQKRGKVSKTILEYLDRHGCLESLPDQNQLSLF
Outline: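 Primed replication of single-stranded M13Gori by a four-protein B. subtilis holoenzyme is measured at room temperature. Double-stranded product is quantified by PicoGreen fluorescence after an EDTA stop; inhibition is scaled between DMSO and EDTA controls.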

[8] = biological target: Tumor susceptibility gene 101 protein (Homo sapiens) (UniProt Q99816); assay: qHTS Validation Assay for Iinhibitors of HIV-1 Budding by Blocking the Interaction of PTAP/TSG101 (AID 485342; calls by dose curve)
Tumor susceptibility gene 101 protein (Homo sapiens), sequence (Q99816 whole entry, looked up, the tested form may be a part): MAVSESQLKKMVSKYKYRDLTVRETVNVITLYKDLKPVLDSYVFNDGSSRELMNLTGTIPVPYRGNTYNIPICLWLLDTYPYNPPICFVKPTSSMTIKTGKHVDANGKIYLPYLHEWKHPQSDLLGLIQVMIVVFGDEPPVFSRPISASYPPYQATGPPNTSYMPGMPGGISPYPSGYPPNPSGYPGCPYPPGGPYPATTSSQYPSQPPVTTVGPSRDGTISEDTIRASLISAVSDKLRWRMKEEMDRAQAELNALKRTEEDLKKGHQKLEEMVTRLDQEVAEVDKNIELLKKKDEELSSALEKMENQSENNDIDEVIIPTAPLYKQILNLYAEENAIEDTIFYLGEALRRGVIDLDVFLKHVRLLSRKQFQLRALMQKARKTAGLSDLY
Outline: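 Fluorescence anisotropy measured PTAP-Tsg101 interaction. Final concentrations were 10 uM protein domain and 50 nM labeled peptide, equilibrated 20 min at room temperature.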

[9] = qHTS Validation Assay to Find Inhibitors of Chronic Active B-Cell Receptor Signaling (AID 485345; active = well fitted curve in the direction sought with a large enough effect in the main read-out, with a control signal flat, not every such curve was filed as active)
Outline: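 TMD8 ABC-DLBCL cells stably carrying doxycycline-inducible IkappaBalpha–green luciferase fusion plus unfused red luciferase; compounds 46 uM to 3 nM, 4 h at 37C with doxycycline. Corrected green/red luminescence ratio normalized to 10 uM MG-132 and basal cell wells; curves fitted.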

[10] = biological target: Beta-2 adrenergic receptor (Homo sapiens) (UniProt P07550); assay: qHTS validation assay of beta-arrestin-biased ligands of beta2-adrenergic receptor (AID 485366)
Beta-2 adrenergic receptor (Homo sapiens), sequence (P07550 whole entry, looked up): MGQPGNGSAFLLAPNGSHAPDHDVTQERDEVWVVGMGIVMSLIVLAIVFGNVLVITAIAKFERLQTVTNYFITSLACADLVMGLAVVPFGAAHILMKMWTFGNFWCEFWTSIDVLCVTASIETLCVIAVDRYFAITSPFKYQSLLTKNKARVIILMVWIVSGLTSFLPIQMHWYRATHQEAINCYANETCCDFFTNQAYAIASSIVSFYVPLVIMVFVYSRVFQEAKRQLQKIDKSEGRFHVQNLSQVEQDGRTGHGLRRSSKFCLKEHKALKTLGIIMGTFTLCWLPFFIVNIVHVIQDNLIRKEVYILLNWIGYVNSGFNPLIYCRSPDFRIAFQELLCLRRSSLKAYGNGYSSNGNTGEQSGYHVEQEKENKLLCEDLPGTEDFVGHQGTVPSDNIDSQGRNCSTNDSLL
Outline: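 Agonism was measured as beta-arrestin recruitment to recombinant beta2-AR, releasing tTA to drive luciferase. Cells were exposed for 18 hr at 37 degrees C to a series up to 46 microM. %Activity from corrected luminescence gave concentration-response curves.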

[11] = Quantitative high throughput screen for delayed death inhibitors of the malarial parasite plastid, 96 hour incubation (AID 488745); note: nearly all actives have a fitted effect of over 70% in size; note: potency is the fitted concentration of half-maximal effect
Outline: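 Two-generation (96 h) exposure of luciferase-reporter P. falciparum in erythrocytes, 2% hematocrit, 0.1% parasitemia final, 37 C, 5% CO2, RPMI 1640 with 0.5% Albumax. Growth inhibition scored by reduced luminescence.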

[12] = Quantitative high throughput screen for delayed death inhibitors of the malarial parasite plastid, 48 hour incubation (AID 488752); note: nearly all actives have a fitted effect of over 65% in size; note: potency is the fitted concentration of half-maximal effect
Outline: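 Cultures: infected erythrocytes at final 2% hematocrit and 0.1% parasitemia in Albumax-supplemented RPMI. Parasites express integrated firefly luciferase. Incubation with compound lasts 48 h before luminescent detection of remaining reporter activity.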

[13] = biological target: M-phase phosphoprotein 8 (Homo sapiens) (UniProt Q99549); assay: qHTS Validation Assay for Inhibitors for MPP8 Chromodomain Interactions with Methylated Histone Tails (AID 488949); note: nearly all actives have a fitted effect of over 55% in size; note: potency is the fitted concentration of half-maximal effect
M-phase phosphoprotein 8 (Homo sapiens), sequence (Q99549 whole entry, looked up): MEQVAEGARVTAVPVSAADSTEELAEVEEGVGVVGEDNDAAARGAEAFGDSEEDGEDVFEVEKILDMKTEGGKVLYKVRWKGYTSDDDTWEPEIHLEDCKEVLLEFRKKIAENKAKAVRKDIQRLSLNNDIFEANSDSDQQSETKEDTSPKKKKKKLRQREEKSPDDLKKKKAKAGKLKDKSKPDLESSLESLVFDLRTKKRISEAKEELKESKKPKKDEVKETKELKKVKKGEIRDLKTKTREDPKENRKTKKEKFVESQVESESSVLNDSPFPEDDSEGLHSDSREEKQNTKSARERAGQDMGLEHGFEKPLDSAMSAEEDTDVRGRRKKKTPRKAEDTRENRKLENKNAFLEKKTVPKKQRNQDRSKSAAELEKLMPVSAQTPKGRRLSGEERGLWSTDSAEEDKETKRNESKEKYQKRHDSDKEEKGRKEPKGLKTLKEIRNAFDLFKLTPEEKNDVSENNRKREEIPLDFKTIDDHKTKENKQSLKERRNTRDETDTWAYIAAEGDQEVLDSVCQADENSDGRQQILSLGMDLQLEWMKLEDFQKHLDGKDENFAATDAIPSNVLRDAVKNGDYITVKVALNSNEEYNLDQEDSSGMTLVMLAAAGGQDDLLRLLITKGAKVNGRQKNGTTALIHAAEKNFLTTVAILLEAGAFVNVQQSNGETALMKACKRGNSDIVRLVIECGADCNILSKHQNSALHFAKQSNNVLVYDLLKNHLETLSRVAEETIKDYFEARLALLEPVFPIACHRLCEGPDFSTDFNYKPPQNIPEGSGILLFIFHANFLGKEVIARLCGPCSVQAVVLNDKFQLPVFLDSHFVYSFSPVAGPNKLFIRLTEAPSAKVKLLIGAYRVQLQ
Outline: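 Disruption of the preformed MPP8–trimethyl-H3K9 peptide complex (both 50 nM, 30 min, RT) is measured after 30 min compound exposure, using AlphaScreen proximity beads; aurintricarboxylic acid titration serves as plate control.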

[14] = Validation screen for inhibitors of Lassa infection (AID 463096; calls by dose curve; note: potency is the fitted concentration of half-maximal effect)
[15] = biological target: ATP-dependent 6-phosphofructokinase (Trypanosoma brucei brucei) (UniProt O15648); assay: qHTS Validation Assay to Find Inhibitors of T. brucei phosphofructokinase (AID 485368); note: potency is the fitted concentration of half-maximal effect
ATP-dependent 6-phosphofructokinase (Trypanosoma brucei brucei), sequence (O15648 whole entry, looked up): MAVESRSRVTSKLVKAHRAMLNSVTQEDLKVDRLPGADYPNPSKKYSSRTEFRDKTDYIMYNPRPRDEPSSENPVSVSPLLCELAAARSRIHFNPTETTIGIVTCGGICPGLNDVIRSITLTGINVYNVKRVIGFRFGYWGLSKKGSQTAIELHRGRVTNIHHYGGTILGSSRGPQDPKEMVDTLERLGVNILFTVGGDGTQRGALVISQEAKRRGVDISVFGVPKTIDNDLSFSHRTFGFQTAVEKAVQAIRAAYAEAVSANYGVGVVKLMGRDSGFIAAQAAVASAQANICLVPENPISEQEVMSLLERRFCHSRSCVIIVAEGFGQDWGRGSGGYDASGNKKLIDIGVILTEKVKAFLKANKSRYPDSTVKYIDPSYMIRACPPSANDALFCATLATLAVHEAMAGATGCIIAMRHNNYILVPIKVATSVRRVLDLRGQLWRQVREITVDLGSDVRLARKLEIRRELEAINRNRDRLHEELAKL
Outline: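 ADP-Glo luminescence, two-step: residual ATP depleted, then ADP converted to ATP for luciferase. Enzyme 1.25 nM, F6P 0.5 mM, ATP 0.1 mM, pH 8.0 TEA buffer, 45 min RT. Curves fitted and classed by quality and efficacy.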

[16] = biological target: Thioredoxin reductase 1, cytoplasmic (Rattus norvegicus) (UniProt O89049); assay: qHTS Assay for Substrates of Mammalian Selenoprotein Thioredoxin Reductase 1 (TrxR1) (AID 488772);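 note: series mostly up to about 57 µM; a drop in NADPH fluorescence below the no-compound background marks a TrxR1 substrate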
Outline: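 In this dual-purpose format, potential substrates are identified from the first fluorescence read after selenite addition, not from the 8-minute delta. Rat enzyme is preincubated with NADPH and then with compound at ~22 deg C.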

[17] = biological target: Thioredoxin reductase 1, cytoplasmic (Rattus norvegicus) (UniProt O89049); assay: qHTS Assay for Inhibitors of Mammalian Selenoprotein Thioredoxin Reductase 1 (TrxR1) (AID 488773); details: Potency: inhibition; note: nearly all actives have a fitted effect of over 40% in size; note: potency is the fitted concentration of half-maximal effect
Outline: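 Inhibition is scored from the loss of NADPH fluorescence between first and last reads of an 8-min kinetic run. Selenite (400 uM) was the substrate, added after 15 min compound preincubation at room temperature.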

[18] = biological target: Flap endonuclease 1 (Homo sapiens) (UniProt P39748); assay: qHTS Validation Assay for the Inhibitors of Human Flap endonuclease 1 (FEN1) (AID 488816)
Flap endonuclease 1 (Homo sapiens), sequence (P39748 whole entry, looked up): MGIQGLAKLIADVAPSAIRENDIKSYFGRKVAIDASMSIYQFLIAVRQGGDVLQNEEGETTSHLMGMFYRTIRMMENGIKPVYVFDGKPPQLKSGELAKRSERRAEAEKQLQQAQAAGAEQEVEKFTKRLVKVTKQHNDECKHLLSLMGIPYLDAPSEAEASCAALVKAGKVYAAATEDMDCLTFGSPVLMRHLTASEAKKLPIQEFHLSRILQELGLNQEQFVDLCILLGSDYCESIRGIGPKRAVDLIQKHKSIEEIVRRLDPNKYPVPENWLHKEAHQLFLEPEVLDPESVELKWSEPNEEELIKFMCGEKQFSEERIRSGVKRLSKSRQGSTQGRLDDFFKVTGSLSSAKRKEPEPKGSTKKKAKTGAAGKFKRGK
Outline: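 Enzyme reagent 10 nM; cpds pinned; 15 min RT preinc.; substrate 50 nM final; reads t=0 and 15 min; no-enzyme buffer wells as neg. control; normalized data, 4-parameter Hill fit.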

Row | SMILES | Potency [1] | Potency [2] | Potency [3] | Potency [4] | Potency [5] | Potency [6] | Potency [7] | outcome [8] | Potency [9] | outcome [10] | Potency [11] | Potency [12] | Potency [13] | Potency [14] | Potency [15] | outcome [16] | Potency [17] | Potency [18]
1 | Clc1cc(I)cc(Cl)c1NC1=NCCN1 | inactive | inactive | inactive | inactive | inactive | inactive | inactive | inactive | inactive | inactive | inactive | inactive | inactive |  |  |  |  | 
2 | c1ccc2c(N3CCNCC3)cccc2c1 | inactive | inactive | inactive |  | inactive | inactive | inactive | inactive |  | inactive |  | inactive | inactive | inactive | inactive | inactive | inactive | 
3 | NC(Cc1cc(O)c(O)cc1O)C(=O)O (stereo not given) | inactive | inactive | inactive | inactive |  |  | 4.74 µM (active) | inactive | inactive | inactive | inactive | inactive |  |  |  |  | 10.6 µM (active) | 
4 | CCCC[N+]1(C)C2CC(OC(=O)[C@H](CO)c3ccccc3)CC1C1OC12 (stereo not given in full) | inactive | inactive | inactive | inactive |  | inactive | inactive |  | inactive | inactive |  |  | inactive |  |  | inactive | inactive | 
5 | CCNC(=O)[C@H]1O[C@@H](n2cnc3c(N)ncnc32)[C@H](O)[C@@H]1O | inactive | inactive | inactive | inactive |  | inactive | inactive | inactive |  | inactive |  |  | inactive |  | inactive | inactive |  | inactive
6 | CC(C)(O)[C@@H]1C2OC(=O)[C@@H]1[C@]1(O)C[C@H]3O[C@]34C(=O)O[C@H]2[C@]14C (tested in a mixture with another compound) | inactive | inactive | inactive | inactive |  | inactive | inactive | inactive | inactive | inactive |  |  |  |  | inactive | inactive | inactive | inactive
7 | C[C@@H]1O[C@@H](O[C@H]2C[C@@H](O)[C@]3(CO)[C@@H]4C(CC[C@]3(O)C2)[C@@]2(O)CC[C@H]([C@@H]3COC(=O)C3)[C@@]2(C)C[C@H]4O)[C@H](O)[C@H](O)[C@H]1O (stereo not given in full) | inactive | inactive | inactive | inactive |  | inactive | inactive |  |  | inactive |  |  | inactive |  | inactive | inactive | inactive | 
8 | O=C(O)c1cc[c]([Hg][Cl])cc1 | inactive | inactive | inactive | inactive |  | inactive | 4.74 µM (active) |  |  | inactive | 2.08 µM (active) | 4.15 µM (active) | 5.32 µM (active) | inactive | 0.269 µM (active) | inactive |  | inactive
9 | NC(=O)COc1c(F)cc(SCCNS(=O)(=O)c2ccccc2)cc1F | inactive | inactive | inactive | inactive |  |  | inactive | inactive |  | inactive | inactive | inactive |  | inactive |  | inactive | inactive | inactive
10 | CN1CC[C@@]2(C)c3cc(OC(=O)Nc4ccccc4)ccc3N(C)[C@@H]12 | inactive | inactive | inactive | inactive |  |  | inactive |  |  | inactive |  |  | inactive |  |  |  | inactive | inactive
11 | C=CCN(C1=NCCN1)c1c(Cl)cccc1Cl | inactive | inactive | inactive | inactive |  | inactive | inactive | inactive | inactive | inactive |  |  | inactive |  | inactive | inactive | inactive | 
12 | CCCn1c(=O)c2[nH]c(C3CCCC3)nc2n(CCCOC(=O)c2ccc(S(=O)(=O)F)cc2)c1=O | inactive | inactive | inactive | inactive |  | inactive | inactive |  |  | inactive |  | inactive | inactive | inactive |  | inactive |  | inactive
13 | C[N+]1(C)C2CCC1CC(OC(=O)c1c[nH]c3ccccc13)C2 (stereo not given) | inactive | inactive | inactive | inactive | 14.1 µM (active) | inactive | inactive |  | inactive | inactive |  |  |  |  | inactive | inactive | inactive | inactive
14 | NNC(=O)c1ccc(O)cc1 | inactive | inactive | inactive | inactive |  | inactive | inactive | inactive |  | inactive |  | inactive | inactive | inactive |  |  | inactive | inactive
15 | O=C1CC[C@@]2(O)C3Cc4ccc(O)c5c4C2(CCN3CC2CC2)[C@H]1O5 (stereo not given in full) | inactive | inactive | inactive | inactive |  |  | inactive |  | inactive | inactive | inactive | inactive | inactive | inactive |  | inactive |  | 
16 | CNc1ccc2oc(C[C@H]3O[C@@]4(CC[C@H]3C)O[C@H]([C@H](C)C(=O)c3ccc[nH]3)[C@H](C)C[C@H]4C)nc2c1C(=O)O | 14.7 µM (active) | 2.61 µM (active) |  |  | 1.58 µM (active) | inactive | inactive | inactive |  | inactive |  | 2.33 µM (active) |  | 7.08 µM (active) |  | inactive | inactive | 
17 | C[N+]1(C)CCOC(O)(c2ccc(-c3ccc(C4(O)C[N+](C)(C)CCO4)cc3)cc2)C1 (stereo not given) | inactive |  | inactive | inactive | inactive | inactive | inactive | inactive | inactive | inactive | inactive |  | inactive | inactive |  | inactive | inactive | inactive
18 | CC(N)Cc1c[nH]c2ccc(OCc3cccs3)cc12 (stereo not given) | inactive | inactive | 13.1 µM (active) |  |  |  | inactive |  | inactive | inactive |  | inactive | inactive | inactive | inactive | inactive | inactive | inactive
19 | CC(Cc1ccc(OCC(=O)O)cc1)NCC(O)c1cccc(Cl)c1 (stereo not given) | inactive |  | inactive | inactive | inactive | inactive | inactive | inactive | inactive | inactive |  | inactive | inactive | inactive | inactive |  | inactive | inactive
20 | COC(=O)N1CCN(C(=O)Cc2ccc(Cl)c(Cl)c2)C(CN2CCCC2)C1 (stereo not given) | inactive |  | inactive | inactive | inactive | inactive | inactive | inactive | inactive | inactive |  |  | inactive | inactive |  |  |  | inactive
